# Experimental data: the supplement of paper PMC6555819
# Tests used:
# Experiment in all cases: PBM binding z-score (relative to random genomic background probes); higher = stronger binding; sequences stand for … in GC…GCGATTGACAGCGTAGAATGAAGG
# [1] = tested on: PPARg:RXRa DBDmut IVT, anti-RXR (DBD mutation: RXRa K156A/R161A, NR concentration 270 nM, RXRa partner concentration 90 nM)
# Outline: (§1)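 Probes were double-stranded and carried 34-nt variable regions with direct-repeat seeds, single-nucleotide variants, half-site ablations and random human genomic background sequences, printed on custom Agilent 4×180K protein-binding microarrays. Arrays were incubated 1 h with ligand-free nuclear receptor dimers in PBS pH 7.4, 2% milk, 0.02% Triton X-100, 1 mM DTT, 0.2 mg/mL BSA and 0.4 mg/ml salmon testes DNA. Antibodies against each partner (one per run) detected binding, and scanned fluorescence was regression-normalized. Binding z-scores use the random background probes as reference.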
# [2] = tested on: PPARg:RXRa IVT, anti-PPARg (NR concentration 270 nM, RXRa partner concentration 90 nM)
# Outline: as §1
# [3] = tested on: PPARg DBDmut:RXRa IVT, anti-PPARg (DBD mutation: PPARg1 K132A/R137A, NR concentration 270 nM, RXRa partner concentration 90 nM)
# Outline: as §1
# [4] = tested on: PPARg DBDmut IVT, anti-PPARg (DBD mutation: PPARg1 K132A/R137A, NR concentration 270 nM)
# Outline: as §1
# [5] = tested on: PPARg homodimer (NR concentration 180 nM)
# Outline: as §1
# [6] = tested on: PXR:RXRa (NR concentration 270 nM, RXRa partner concentration 90 nM)
# Outline: as §1
# [7] = tested on: PXR homodimer (NR concentration 270 nM)
# Outline: as §1
# [8] = tested on: RARa:RXR (NR concentration 270 nM, RXRa partner concentration 90 nM)
# Outline: as §1
# [9] = tested on: RARa homodimer (NR concentration 270 nM)
# Outline: as §1
# [10] = tested on: RARb:RXRa (NR concentration 270 nM, RXRa partner concentration 90 nM)
# Outline: as §1
# [11] = tested on: RARb homodimer (NR concentration 270 nM)
# Outline: as §1
# [12] = tested on: RARg:RXRa (NR concentration 270 nM, RXRa partner concentration 90 nM)
# Outline: as §1
# [13] = tested on: RARg homodimer (NR concentration 270 nM)
# Outline: as §1
# [14] = tested on: RXRa DBDmut IVT, anti-RXR (DBD mutation: RXRa K156A/R161A, NR concentration 90 nM)
# Outline: as §1
# [15] = tested on: RXRa homodimer (NR concentration 180 nM)
# Outline: as §1
# [16] = tested on: THRa:RXRa (NR concentration 90 nM, RXRa partner concentration 90 nM)
# Outline: as §1
# [17] = tested on: THRa homodimer (NR concentration 90 nM)
# Outline: as §1
# [18] = tested on: VDR homodimer (NR concentration 270 nM)
# Outline: as §1
Sequence,PBM binding z-score [1],PBM binding z-score [2],PBM binding z-score [3],PBM binding z-score [4],PBM binding z-score [5],PBM binding z-score [6],PBM binding z-score [7],PBM binding z-score [8],PBM binding z-score [9],PBM binding z-score [10],PBM binding z-score [11],PBM binding z-score [12],PBM binding z-score [13],PBM binding z-score [14],PBM binding z-score [15],PBM binding z-score [16],PBM binding z-score [17],PBM binding z-score [18]
TCTTGTAGATCAAAGGTTCAGAAAGCCGAAGCCT,1.88,1.55,0.156,0.203,0.638,0.73,-0.103,1.13,-0.254,0.898,0.917,0.795,0.335,1.32,1.29,0.166,-0.308,1.5
CCTACTGGGCCACGAAAGGTTATTGATTCAGTGA,5.07,5.34,0.351,-0.129,0.506,1.43,0.179,1.78,0.179,1.39,1.98,1.1,1.08,-0.0139,1.2,1.66,0.302,0.238
GCGACTGGGGCAAAGCAGCTTACCATAAGGTTGG,4.53,3.13,-0.355,-0.462,-0.569,-0.681,-0.894,-0.835,-1.36,0.456,-0.0781,-0.172,0.112,-0.131,-0.267,-0.139,-0.756,-0.658
CCTGCTGGGCCAAAAAGGTCATTGATGCCGATAA,0.633,1.32,-0.602,-0.914,3.24,4.99,3.34,5.41,0.138,3.89,4.32,4.6,4.17,0.818,4.91,3.12,0.279,2.58
ATCTGTAGGTAAAGATAGTTCAGTGAATGCAAAT,1.63,1.5,0.849,0.832,0.977,1.03,0.786,0.946,0.896,0.675,0.933,0.435,0.657,-0.108,0.326,0.527,-0.0674,0.568
CGAACTAGGGCATGAGTTGATAGCAAATGCCGAT,7.01,6.1,1.05,0.0296,-0.00514,-0.191,-0.257,0.155,-0.133,1.12,0.222,0.852,0.834,0.394,0.388,0.0506,-0.493,0.329
TCGAGTAGGATAGTCGGGGCATTCAGCCAACATA,0.456,-0.749,-1.74,-1.22,-0.949,-0.303,-0.615,-0.363,-0.838,-0.448,-0.402,-0.475,-0.579,0.18,-0.289,0.0302,-0.471,-0.497
GCTGCTAGGACAGGTTGGTCAGCTAACGGGTACG,-0.0688,-0.79,-1.21,-0.812,-0.869,-0.739,-0.561,-0.833,-0.447,0.0113,0.214,-0.345,0.153,-0.341,-0.463,-0.106,-0.393,-0.149
CAAACTAGGTGAAAGGTCAAAGTCGAGCCAACCA,8.64,9.19,5.27,2.48,8.98,6.14,1.76,8,3.76,5.05,4.61,7.35,6.17,2.27,8.91,4.19,1.31,2.49
CCTCGGAGTACAGAAGGTCAGAGCTGTCCGCTTT,0.368,-0.113,-0.995,-1.23,1.8,1.83,0.165,2.18,0.283,2.69,3.15,2.77,2.95,0.9,2.37,2.3,0.111,0.59
ACTAGCAGGCCATGGGTCACTCAAGATTAGTCCG,0.912,2.7,-0.371,-0.346,0.473,0.85,-0.43,1.56,-0.392,1.94,2.1,1.88,2.07,-0.507,1.75,1.42,-0.31,-0.0856
GGACCGAGGGCAAAGTTGATAGCATCTGTCGACG,0.973,1.67,-0.427,-0.551,0.198,1.04,-0.387,1.26,-0.439,2.4,1.42,2.15,1.79,2.07,2.15,1.04,-0.484,1.07
AGACAAAGTTCACTAGGTAACGTAAGATTCAGCT,2.37,4.14,1.01,0.842,1.94,3.7,2,2.91,0.576,4.83,3.8,4.72,5.53,4.31,3.69,2.09,-0.00149,3.48
GGAACAAGGGCATTCGAGTTGATAGCATGGCGAT,2.21,1.65,-0.248,-0.286,0.614,3.18,0.975,0.884,0.198,2.02,1.12,1.21,1.36,2.48,0.917,3.16,-0.205,2.39
CGTCCCAGGTCAAGGTCAGTGAAAGAGACTCGAA,2.24,3.62,0.134,-0.571,3.49,4.05,1.33,4.43,2.12,5.02,4.62,5.74,6.29,2.55,5.19,4.18,3.61,2.6
GCTCAGAGGACAAGGTCAGAGCTTTGTCCGTAGA,0.92,0.924,-1.05,-1.28,0.348,1.74,-0.21,2.17,-0.133,3.78,3.68,3.51,4.41,1.18,2.64,3.08,1.34,0.78
